Experiments:
Test in all cases: log2 ratio of Biotin-Ahx-Ub-VS probe labelling (fragment/DMSO); higher = less target engagement (more negative = stronger competition), active = hit call of the paper (q ≤ 0.05, log2 ratio ≤ -1)
Conditions in all cases: compound concentration: 200 uM; treatment time: 3 h
USP42 = target: T1, USP42 (UniProt Q9H9J4)
T1 sequence (whole entry): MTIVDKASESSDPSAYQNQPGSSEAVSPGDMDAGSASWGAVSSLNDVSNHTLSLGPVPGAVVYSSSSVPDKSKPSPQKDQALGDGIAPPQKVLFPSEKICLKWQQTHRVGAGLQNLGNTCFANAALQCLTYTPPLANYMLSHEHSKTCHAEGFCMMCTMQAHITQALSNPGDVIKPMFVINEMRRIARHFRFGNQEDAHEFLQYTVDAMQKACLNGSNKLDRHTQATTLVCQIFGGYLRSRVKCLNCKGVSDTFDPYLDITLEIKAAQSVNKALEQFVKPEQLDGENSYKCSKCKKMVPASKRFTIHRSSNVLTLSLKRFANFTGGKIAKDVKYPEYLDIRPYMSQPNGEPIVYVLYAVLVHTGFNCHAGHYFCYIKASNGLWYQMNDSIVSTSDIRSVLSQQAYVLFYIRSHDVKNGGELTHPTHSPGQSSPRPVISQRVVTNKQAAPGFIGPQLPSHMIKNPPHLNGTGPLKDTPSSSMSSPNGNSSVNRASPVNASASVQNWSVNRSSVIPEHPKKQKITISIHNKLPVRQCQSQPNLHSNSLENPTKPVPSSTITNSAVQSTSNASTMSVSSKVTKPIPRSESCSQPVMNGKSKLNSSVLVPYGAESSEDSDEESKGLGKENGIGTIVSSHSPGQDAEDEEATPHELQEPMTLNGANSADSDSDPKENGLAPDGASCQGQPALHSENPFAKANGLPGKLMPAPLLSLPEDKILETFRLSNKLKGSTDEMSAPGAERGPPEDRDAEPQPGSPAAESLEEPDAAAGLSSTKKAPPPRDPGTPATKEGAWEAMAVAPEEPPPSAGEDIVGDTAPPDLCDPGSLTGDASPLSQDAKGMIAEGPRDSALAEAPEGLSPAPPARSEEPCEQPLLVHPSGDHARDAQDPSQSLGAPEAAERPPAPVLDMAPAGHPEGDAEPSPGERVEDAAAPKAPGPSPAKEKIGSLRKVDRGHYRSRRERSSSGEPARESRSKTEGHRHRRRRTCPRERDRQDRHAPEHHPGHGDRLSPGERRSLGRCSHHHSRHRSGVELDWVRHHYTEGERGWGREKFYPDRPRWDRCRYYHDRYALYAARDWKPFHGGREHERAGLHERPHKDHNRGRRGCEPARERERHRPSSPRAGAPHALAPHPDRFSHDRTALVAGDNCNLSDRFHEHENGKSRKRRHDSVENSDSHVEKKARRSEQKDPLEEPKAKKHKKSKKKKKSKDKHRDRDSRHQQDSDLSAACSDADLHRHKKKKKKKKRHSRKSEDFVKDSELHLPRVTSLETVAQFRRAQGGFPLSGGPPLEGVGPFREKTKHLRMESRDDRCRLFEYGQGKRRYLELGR
Method in brief: (§1)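 Labelled DUBs from HEK293T lysate were NeutrAvidin-enriched, digested with LysC and trypsin, and run by diaPASEF LC-MS/MS. Before that, each 495 µg sample in Tris/CHAPS/IGEPAL buffer with protease inhibitors was treated in triplicate with fragment at 200 µM or vehicle for 3 h, then with Biotin-Ahx-Ub-VS at 0.5 µM final for 1 h. Values are average log2 ratios of fragment over vehicle by unpaired t-test, based on global-median-normalised Spectronaut label-free quantities from proteins with ≥2 unique peptides.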

USP46 = USP46 (UniProt P62068)
Chain of USP46 (P62068 whole entry): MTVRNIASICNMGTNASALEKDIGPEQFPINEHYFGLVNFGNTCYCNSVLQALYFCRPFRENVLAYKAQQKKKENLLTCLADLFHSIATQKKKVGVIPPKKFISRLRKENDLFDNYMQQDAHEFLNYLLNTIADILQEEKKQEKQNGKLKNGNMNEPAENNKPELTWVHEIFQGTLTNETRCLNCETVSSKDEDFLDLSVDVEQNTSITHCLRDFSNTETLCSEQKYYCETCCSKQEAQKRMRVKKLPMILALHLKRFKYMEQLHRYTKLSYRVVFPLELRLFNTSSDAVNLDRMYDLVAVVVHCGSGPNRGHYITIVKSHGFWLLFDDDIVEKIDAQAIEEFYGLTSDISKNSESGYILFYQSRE
Method in brief: as §1

USP47 = target: T2, USP47 (UniProt Q96K76)
T2 sequence (whole entry): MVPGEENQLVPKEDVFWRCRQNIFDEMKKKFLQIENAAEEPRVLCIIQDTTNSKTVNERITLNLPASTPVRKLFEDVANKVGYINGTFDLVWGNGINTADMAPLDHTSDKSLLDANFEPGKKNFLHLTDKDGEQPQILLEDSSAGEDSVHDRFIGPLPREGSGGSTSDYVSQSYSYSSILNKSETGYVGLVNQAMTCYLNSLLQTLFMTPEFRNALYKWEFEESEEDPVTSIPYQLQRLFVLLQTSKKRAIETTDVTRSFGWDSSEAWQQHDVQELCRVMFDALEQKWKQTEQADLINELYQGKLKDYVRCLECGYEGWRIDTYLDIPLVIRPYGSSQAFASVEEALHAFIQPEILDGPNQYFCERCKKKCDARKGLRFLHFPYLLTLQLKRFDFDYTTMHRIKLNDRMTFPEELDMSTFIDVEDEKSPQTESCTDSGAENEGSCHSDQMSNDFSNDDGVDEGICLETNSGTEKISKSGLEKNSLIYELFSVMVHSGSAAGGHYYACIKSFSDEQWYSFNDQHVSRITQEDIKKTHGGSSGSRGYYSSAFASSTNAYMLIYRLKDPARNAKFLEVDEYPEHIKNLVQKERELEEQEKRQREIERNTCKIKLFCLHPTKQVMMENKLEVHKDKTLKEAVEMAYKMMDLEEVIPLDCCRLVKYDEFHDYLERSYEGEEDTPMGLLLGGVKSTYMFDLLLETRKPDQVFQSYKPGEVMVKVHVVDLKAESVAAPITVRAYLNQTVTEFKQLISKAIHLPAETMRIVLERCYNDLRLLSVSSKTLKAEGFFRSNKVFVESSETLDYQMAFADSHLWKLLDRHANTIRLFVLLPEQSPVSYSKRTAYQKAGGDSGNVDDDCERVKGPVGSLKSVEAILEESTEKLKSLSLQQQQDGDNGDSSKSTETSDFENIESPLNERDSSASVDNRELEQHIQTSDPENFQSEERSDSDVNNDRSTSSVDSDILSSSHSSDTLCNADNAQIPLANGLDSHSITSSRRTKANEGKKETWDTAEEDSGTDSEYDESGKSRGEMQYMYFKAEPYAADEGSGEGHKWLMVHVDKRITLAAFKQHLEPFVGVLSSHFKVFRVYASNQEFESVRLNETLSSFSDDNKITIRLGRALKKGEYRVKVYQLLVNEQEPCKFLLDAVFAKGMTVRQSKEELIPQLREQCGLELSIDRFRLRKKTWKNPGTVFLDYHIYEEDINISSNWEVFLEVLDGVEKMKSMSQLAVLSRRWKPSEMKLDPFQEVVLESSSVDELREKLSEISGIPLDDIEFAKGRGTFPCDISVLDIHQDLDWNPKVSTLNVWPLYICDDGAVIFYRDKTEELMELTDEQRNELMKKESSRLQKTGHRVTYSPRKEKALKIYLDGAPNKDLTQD
Method in brief: as §1

USP48 = target: T3, USP48 (UniProt Q86UV5)
T3 sequence (whole entry): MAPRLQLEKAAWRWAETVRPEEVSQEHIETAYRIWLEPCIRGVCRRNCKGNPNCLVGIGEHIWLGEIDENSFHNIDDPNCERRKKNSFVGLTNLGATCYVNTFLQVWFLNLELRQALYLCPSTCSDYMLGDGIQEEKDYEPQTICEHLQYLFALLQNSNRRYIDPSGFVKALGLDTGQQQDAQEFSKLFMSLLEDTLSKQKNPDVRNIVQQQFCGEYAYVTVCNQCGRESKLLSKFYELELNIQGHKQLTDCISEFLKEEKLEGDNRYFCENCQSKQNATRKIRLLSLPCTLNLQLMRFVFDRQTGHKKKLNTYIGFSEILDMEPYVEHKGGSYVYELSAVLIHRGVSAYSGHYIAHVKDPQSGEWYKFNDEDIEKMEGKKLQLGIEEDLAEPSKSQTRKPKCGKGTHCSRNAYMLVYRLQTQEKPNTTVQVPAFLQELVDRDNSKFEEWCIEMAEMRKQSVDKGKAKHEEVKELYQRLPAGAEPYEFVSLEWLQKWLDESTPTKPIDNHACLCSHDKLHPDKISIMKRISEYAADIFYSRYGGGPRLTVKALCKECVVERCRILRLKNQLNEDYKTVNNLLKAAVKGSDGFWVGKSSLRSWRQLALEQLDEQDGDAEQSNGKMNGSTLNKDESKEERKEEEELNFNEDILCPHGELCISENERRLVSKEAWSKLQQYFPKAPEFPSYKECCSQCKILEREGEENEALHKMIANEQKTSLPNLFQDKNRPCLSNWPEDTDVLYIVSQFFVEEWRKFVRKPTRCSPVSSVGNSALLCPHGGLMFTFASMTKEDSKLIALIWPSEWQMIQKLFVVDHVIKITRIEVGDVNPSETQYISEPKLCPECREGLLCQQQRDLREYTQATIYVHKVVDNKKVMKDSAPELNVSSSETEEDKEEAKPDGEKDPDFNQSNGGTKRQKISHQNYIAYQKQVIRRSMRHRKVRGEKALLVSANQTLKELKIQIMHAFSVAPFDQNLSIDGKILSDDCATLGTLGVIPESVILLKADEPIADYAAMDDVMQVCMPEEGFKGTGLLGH
Method in brief: as §1

USP5 = target: T4, USP5 (UniProt P45974)
T4 sequence (whole entry): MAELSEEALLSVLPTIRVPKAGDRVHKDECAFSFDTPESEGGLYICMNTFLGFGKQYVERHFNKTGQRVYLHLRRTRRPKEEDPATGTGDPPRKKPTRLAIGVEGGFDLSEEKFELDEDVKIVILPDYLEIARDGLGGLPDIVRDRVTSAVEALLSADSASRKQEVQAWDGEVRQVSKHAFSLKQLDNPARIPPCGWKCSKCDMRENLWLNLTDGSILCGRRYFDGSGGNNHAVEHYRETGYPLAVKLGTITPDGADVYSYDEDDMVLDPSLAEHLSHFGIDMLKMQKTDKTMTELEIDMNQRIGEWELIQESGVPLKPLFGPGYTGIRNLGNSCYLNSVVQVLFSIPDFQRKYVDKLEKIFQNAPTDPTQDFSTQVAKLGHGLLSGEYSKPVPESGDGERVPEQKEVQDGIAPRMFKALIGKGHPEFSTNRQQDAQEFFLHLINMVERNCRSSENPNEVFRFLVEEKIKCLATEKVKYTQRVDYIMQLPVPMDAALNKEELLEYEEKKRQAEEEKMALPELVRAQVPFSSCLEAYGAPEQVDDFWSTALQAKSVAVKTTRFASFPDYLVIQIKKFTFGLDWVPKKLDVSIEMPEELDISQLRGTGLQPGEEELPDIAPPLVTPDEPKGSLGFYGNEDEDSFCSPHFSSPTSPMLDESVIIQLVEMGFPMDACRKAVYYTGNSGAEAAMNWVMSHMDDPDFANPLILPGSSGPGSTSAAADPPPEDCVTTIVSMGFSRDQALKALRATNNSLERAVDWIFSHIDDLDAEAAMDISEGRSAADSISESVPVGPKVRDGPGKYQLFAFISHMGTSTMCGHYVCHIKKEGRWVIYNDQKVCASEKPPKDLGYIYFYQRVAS
Method in brief: as §1

USP54 = USP54 (UniProt Q70EL1)
Chain of USP54 (Q70EL1 whole entry): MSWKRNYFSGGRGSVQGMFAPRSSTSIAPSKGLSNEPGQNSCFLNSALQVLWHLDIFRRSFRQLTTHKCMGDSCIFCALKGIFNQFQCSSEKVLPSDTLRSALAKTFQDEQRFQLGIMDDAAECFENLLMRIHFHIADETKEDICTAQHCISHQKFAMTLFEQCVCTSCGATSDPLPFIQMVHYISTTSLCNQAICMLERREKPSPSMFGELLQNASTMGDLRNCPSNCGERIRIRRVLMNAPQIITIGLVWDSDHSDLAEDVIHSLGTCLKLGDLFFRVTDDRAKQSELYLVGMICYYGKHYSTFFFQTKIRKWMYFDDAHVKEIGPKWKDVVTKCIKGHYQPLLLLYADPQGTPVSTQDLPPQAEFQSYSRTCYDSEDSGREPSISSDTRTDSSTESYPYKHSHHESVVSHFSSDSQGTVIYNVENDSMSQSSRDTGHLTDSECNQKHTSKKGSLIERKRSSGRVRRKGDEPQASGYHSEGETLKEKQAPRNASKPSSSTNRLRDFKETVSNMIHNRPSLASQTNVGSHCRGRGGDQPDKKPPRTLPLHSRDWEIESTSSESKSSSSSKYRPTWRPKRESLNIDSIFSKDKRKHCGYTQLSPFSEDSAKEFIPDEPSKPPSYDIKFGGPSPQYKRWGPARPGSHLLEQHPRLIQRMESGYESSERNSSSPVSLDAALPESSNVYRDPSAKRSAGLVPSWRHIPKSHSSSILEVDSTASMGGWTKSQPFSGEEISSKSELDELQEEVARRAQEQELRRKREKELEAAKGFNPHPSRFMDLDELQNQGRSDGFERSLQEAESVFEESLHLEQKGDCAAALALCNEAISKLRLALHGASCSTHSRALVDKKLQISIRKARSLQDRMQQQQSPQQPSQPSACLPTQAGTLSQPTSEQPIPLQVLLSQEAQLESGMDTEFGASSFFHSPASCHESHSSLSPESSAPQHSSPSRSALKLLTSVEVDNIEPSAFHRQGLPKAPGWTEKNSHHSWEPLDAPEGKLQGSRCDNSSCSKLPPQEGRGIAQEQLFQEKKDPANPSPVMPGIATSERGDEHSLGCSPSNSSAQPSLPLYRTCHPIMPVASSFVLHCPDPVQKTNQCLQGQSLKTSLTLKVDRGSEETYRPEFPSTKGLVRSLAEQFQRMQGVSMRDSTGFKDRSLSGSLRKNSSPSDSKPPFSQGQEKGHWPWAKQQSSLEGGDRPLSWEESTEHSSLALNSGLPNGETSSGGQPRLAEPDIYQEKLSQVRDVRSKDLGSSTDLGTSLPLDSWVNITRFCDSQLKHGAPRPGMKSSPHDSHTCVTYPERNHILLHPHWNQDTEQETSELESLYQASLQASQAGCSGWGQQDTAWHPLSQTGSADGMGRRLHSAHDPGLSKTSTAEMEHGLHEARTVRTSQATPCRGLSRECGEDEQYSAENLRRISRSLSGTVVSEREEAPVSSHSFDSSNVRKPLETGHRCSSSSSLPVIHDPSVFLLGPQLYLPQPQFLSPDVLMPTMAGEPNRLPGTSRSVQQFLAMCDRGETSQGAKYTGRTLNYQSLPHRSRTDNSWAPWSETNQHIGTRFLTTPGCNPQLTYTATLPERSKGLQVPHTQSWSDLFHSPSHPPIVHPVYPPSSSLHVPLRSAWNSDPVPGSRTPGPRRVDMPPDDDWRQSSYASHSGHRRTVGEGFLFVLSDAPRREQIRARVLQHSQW
Method in brief: as §1

USP7 = USP7 (UniProt Q93009)
Chain of USP7 (Q93009 whole entry, looked up): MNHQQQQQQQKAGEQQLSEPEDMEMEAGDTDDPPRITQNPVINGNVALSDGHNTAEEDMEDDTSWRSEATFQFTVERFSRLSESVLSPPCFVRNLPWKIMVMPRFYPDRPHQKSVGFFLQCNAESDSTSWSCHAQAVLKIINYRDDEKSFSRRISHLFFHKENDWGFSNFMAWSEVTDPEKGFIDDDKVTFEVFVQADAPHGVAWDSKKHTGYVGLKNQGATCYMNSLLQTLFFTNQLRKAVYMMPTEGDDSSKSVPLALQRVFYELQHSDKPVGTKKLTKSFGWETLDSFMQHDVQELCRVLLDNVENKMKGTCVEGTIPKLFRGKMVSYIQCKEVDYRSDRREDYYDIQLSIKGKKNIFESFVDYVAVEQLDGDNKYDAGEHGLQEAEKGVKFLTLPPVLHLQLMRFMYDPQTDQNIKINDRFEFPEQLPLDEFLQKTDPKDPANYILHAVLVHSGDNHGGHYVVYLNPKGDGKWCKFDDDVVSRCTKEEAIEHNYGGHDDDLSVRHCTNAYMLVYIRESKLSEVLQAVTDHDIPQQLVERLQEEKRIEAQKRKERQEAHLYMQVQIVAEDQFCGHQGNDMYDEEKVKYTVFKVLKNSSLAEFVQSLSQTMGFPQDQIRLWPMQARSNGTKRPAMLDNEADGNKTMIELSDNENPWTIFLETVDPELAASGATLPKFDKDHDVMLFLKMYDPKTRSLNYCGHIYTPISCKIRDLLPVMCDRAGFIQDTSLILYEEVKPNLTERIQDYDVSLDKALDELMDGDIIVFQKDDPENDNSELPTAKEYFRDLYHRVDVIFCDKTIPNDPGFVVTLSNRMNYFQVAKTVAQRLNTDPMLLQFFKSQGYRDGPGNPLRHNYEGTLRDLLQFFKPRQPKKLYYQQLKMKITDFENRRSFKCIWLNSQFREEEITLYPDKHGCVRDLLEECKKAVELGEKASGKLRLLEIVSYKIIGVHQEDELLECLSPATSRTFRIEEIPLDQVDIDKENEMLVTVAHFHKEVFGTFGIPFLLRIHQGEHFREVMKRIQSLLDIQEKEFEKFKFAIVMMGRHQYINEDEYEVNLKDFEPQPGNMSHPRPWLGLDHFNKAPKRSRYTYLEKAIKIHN
Method in brief: as §1

USP8 = target: T5, USP8 (UniProt P40818)
T5 sequence (whole entry): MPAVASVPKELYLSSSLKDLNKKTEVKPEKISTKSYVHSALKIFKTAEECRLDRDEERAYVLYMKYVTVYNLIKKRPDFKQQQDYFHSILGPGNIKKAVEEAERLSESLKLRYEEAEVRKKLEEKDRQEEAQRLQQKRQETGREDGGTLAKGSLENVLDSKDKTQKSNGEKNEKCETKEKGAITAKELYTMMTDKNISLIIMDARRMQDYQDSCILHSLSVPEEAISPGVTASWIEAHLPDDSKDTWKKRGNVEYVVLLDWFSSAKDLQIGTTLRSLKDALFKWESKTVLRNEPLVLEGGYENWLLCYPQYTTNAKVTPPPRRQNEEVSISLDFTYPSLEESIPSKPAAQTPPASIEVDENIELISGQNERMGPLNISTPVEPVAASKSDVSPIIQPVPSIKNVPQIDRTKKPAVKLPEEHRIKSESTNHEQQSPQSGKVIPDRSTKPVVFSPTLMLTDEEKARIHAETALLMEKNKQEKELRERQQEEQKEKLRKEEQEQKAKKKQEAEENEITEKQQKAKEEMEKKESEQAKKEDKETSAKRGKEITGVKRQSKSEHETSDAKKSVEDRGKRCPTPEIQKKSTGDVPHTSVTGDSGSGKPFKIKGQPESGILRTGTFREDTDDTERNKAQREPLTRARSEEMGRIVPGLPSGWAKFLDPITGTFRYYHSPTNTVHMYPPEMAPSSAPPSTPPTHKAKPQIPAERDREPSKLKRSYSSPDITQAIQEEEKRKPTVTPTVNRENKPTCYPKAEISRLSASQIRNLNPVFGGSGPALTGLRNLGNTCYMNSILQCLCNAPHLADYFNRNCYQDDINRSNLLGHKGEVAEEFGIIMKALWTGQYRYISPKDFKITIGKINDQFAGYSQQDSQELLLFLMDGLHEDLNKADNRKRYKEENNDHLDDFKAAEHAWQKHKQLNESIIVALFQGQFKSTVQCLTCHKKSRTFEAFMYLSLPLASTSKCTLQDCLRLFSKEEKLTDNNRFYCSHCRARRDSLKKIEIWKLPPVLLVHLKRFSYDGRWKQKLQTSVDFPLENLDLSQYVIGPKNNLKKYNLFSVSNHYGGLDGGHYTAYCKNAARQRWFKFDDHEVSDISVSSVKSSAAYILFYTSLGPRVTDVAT
Method in brief: as §1

Measured: log2 ratio of Biotin-Ahx-Ub-VS probe labelling

CS(=O)(=O)c1ccc(CNC(=O)CCl)cc1
inactive: USP42 0.283 | USP46 -0.122 | USP47 -0.0551 | USP48 -0.0444 | USP5 -0.111 | USP54 0.392 | USP7 -0.145 | USP8 -0.0148

From the supplement of paper PMC11732987, “Enantioselective OTUD7B fragment discovery through chemoproteomics screening and high-throughput optimisation” (Communications Chemistry, 2025)
